Rows were chosen to be rich in hits. Some 10% of all compounds tested hit in one or more screens of this group.
JMJD2A Tudor = qHTS Assay for Inhibitors of JMJD2A-Tudor Domain | Potency, µM (series often up to 114 µM), inactives show at the top dose activity change, negative = inhibition, most hits filed as inhibitors | AlphaScreen JMJD2A-Tudor / H3K4me3 peptide binding | 4.4% of 390,000 active | Lysine-specific demethylase 4A (Homo sapiens), O75164; further: potency means the concentration at half of the fitted maximal effect; on the % scale 0 is the no-effect control and ±100 the full control effect; nearly all actives have a fitted effect of over 50% in size
Six1-Eya2 inh = qHTS Assay for Inhibitors of the Six1/Eya2 Interaction | Homeobox protein SIX1 (Homo sapiens) + Protein phosphatase EYA2 (Homo sapiens), … | AlphaScreen GST-Six1/His-Eya2 binding, biochemical; active compounds read low | activity change, % (concentration not given with the values) | 0.56% of 360,000 active | AID 651725, 2012; in the data active means activity change below about -65%; inconclusive means mostly about -30% to -63%; further: on the % scale 0 is the no-effect control and ±100 the full control effect
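Compounds are tested against tagged Six1 and Eya2 proteins bridged by glutathione donor and nickel acceptor beads; after a one-hour incubation at 37 °C without light, AlphaScreen emission is recorded.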
HP1b chromo inh = HTS for Inhibitors of HP1-beta Chromodomain Interactions with Methylated Histone Tails. 0.56% of 390,000 active. Chromobox protein homolog 1 (Homo sapiens), P83916. AlphaScreen HP1-beta / biotin-H3K9me3 peptide binding. Potency, µM (top dose mostly 114 µM), without a hit: at the top dose activity change, negative = inhibition, usual class: inhibitors; further: potency means the concentration at half of the fitted maximal effect; nearly all actives have a fitted effect of over 70% in size
Target sequence (P83916 whole entry, looked up): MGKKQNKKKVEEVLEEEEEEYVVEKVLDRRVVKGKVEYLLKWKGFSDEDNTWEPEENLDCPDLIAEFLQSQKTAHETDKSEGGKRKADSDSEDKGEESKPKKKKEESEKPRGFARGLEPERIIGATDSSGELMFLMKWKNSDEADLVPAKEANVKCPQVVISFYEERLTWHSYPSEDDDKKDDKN
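AlphaScreen: HP1-beta (50 nM) preformed 30 min with biotin-H3(1-18)K9me3 peptide (50 nM) in PBS pH 7.4, 0.01% Tween-20. Compound added for 30 min at RT, then streptavidin donor/nickel chelate acceptor beads (10 ug/mL) for 30 min.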
G9a block = qHTS Assay for Inhibitors of Histone Lysine Methyltransferase G9a. 8.8% of 350,000 active. Potency, µM (titrated, usually from 102 µM), inactives show at the top dose activity, negative = inhibition, hits mostly inhibitors. AID 504332, 2011. G9a H3K9 monomethylation, AlphaScreen, 2 h. Histone-lysine N-methyltransferase EHMT2 (Homo sapiens), Q96KQ7; further: potency means the concentration at half of the fitted maximal effect; on the % scale 0 is the no-effect control and ±100 the full control effect; nearly all actives have a fitted effect of over 75% in size
Target sequence (Q96KQ7 913-1193 limits assumed): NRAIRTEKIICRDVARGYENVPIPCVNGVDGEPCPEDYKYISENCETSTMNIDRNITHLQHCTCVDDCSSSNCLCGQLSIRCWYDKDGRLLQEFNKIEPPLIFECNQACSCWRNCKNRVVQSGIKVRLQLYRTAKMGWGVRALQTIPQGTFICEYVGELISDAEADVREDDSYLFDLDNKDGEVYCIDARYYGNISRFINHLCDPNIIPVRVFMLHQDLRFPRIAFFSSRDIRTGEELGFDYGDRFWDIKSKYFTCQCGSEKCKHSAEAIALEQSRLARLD
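Methyltransferase reactions run at room temperature for 2 h (20 nM enzyme, 500 nM biotin-H3K9 peptide, 20 uM SAM) after a 15 min compound preincubation; product detected by AlphaScreen beads and anti-H3K9me1 antibody.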
CtBP-E1A blk = qHTS Assay for Inhibitors of the CtBP/E1A Interaction | CtBP / adenovirus E1A interaction (AlphaScreen) | AlphaScreen GST-E1A/His-CtBP binding, 1536-well; active compounds read low | activity change, % (concentration not given with the values) | 0.49% of 340,000 active | AID 651724, 2012; in the data active means activity change below about -65%; inconclusive means mostly about -30% to -63%; further: on the % scale 0 is the no-effect control and ±100 the full control effect
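In 5 uL wells, 23 nL compound meets equimolar GST-E1A and His-CtBP (5X stock 125 nM each) for 2 h, 37 °C. Beads (5X, 50 ug/mL) then 1 h, 37 °C, dark.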
BAZ2B inh = qHTS Assay for Inhibitors of BAZ2B; 4.4% of 360,000 active; Potency, µM (highest dose often 114 µM), for the others: at the top dose activity change, negative = inhibition, hits mostly inhibitors; AlphaScreen BAZ2B-H3K14Ac peptide displacement; AID 504333, 2011; further: potency means the concentration at half of the fitted maximal effect; on the % scale 0 is the no-effect control and ±100 the full control effect; nearly all actives have a fitted effect of over 60% in size
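Inhibition is scored as reduced AlphaScreen emission. The BAZ2B/b-H3(5-23)K14Ac complex (50 nM each) in PBS pH 7.4, 0.01% Tween-20 meets compound (up to 110 uM) for 30 min at RT before bead addition.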
Active calls of the source: *; ! = not confirmed by another sample; [ ] = remark or other dose. Unless noted, the call rests on the fitted dose curve; in most records, active means well fitted inhibition curve with a large enough effect; inconclusive means small, poorly fitted or top-dose-only effect; inactive means no such curve, though single readings can be large or run the other way.

Results for COC(=O)C1=C(C)N(c2ccc(OC)c(OC)c2)C(=O)C1 ?
JMJD2A Tudor: -17%; Six1-Eya2 inh: 2; HP1b chromo inh: 50%; G9a block: 71µM*; CtBP-E1A blk: 5; BAZ2B inh: -2%

What do the screens show for `CC(C)CNC(=O)c1ccccc1C(=O)NC1(C(=O)NCC(C)C)CCCC1`?
JMJD2A Tudor: 0%; Six1-Eya2 inh: -4; HP1b chromo inh: 27%; CtBP-E1A blk: 4

What do the screens show for `CC1(C)CC2CC(C)(CN2CC(O)c2ccccc2)C1` (centres undefined)?
JMJD2A Tudor: 5.6µM*; Six1-Eya2 inh: 13; HP1b chromo inh: -25%; G9a block: 22µM*; BAZ2B inh: inconclusive

How did CC(C)NC(=O)Nc1nnc([C@H]2C[C@H](O)[C@@H](CO)O2)s1 do in these assays?
Six1-Eya2 inh: 4; CtBP-E1A blk: 5

What do the screens show for `CCCn1c(=O)n(-c2ccccc2)c(=O)c2sc3ccccc3c21`?
JMJD2A Tudor: -5%; HP1b chromo inh: 22%; G9a block: -31%[59 µM]; BAZ2B inh: -7%

What do the screens show for `Cc1ccccc1CN(C)CC(=O)Nc1cccc(S(=O)(=O)N(C)c2ccccc2)c1`?
JMJD2A Tudor: 79µM*; Six1-Eya2 inh: 20; HP1b chromo inh: 5%; G9a block: 1%; CtBP-E1A blk: 10; BAZ2B inh: -4%

Results for Cc1cc(C)nc(SCC(=O)NC2CCCC2)n1 ?
JMJD2A Tudor: 1%; Six1-Eya2 inh: 8; HP1b chromo inh: 15%; G9a block: 3%; CtBP-E1A blk: -3; BAZ2B inh: -2%

How did COc1cc(-c2nc3ccc(C)cn3c2Nc2ccc(Cl)cc2)ccc1O do in these assays?
JMJD2A Tudor: inconclusive; HP1b chromo inh: -16%; G9a block: inconclusive; BAZ2B inh: -32%

Results for O=[N+]([O-])c1ccc(O)c(/C=N/Nc2nc3ccccc3[nH]2)c1 ?
JMJD2A Tudor: inconclusive; Six1-Eya2 inh: -92*; HP1b chromo inh: 17%; G9a block: -9%; CtBP-E1A blk: -97*; BAZ2B inh: 32µM*

How did C=CCCCCCCCCC(=O)O do in these assays?
G9a block: 27%[59 µM]

How did C[C@H](NC(=O)[C@@H]1Cc2ccccc2CN1C(=O)OC(C)(C)C)C(=O)NCc1ccco1 do in these assays?
JMJD2A Tudor: -15%; Six1-Eya2 inh: -2; HP1b chromo inh: 54%; G9a block: -13%; CtBP-E1A blk: -18; BAZ2B inh: -27%

Results for CCOc1cccc(-c2nnc3sc(-c4ccco4)nn23)c1 ?
JMJD2A Tudor: -32%; Six1-Eya2 inh: -16; HP1b chromo inh: -11%; G9a block: 7.9µM*; CtBP-E1A blk: -9; BAZ2B inh: 4%

How did Cc1ccccc1-c1nsc(SCC(=O)NCc2ccc3c(c2)OCO3)n1 do in these assays?
JMJD2A Tudor: -17%; Six1-Eya2 inh: -5; HP1b chromo inh: -7%; G9a block: 35µM*; CtBP-E1A blk: -1; BAZ2B inh: -3%

Results for COc1ccc(C=C2C=C(C(C)(C)C)C(=O)C(C(C)(C)C)=C2)cc1OC ?
JMJD2A Tudor: 32µM*; Six1-Eya2 inh: -1; HP1b chromo inh: inconclusive; CtBP-E1A blk: 4; BAZ2B inh: 25µM*

Results for CCCCCNC(=O)c1ccc(NS(=O)(=O)c2ccc3[nH]c(=O)[nH]c3c2)cc1 ?
JMJD2A Tudor: inconclusive; Six1-Eya2 inh: 2; HP1b chromo inh: 7%; G9a block: 32µM*; CtBP-E1A blk: -7; BAZ2B inh: -28%

What do the screens show for `CC(C)[C@H]1C=C(C(=O)O)O[C@@H](OCc2ccc(CO)cc2)C1`?
JMJD2A Tudor: 89µM*; Six1-Eya2 inh: -5; HP1b chromo inh: 25%; G9a block: inconclusive; CtBP-E1A blk: -3; BAZ2B inh: inconclusive

What do the screens show for `O=C(C[n+]1ccc(C(=O)c2ccccc2)cc1)Nc1cccc([N+](=O)[O-])c1`?
Six1-Eya2 inh: -11; CtBP-E1A blk: -1

How did O=C(COC(=O)/C=C/c1ccco1)NCc1ccc(Cl)cc1Cl do in these assays?
JMJD2A Tudor: -8%; Six1-Eya2 inh: -4; HP1b chromo inh: 18%

Results for Cn1c(-c2ccc(S(=O)(=O)N3CCCC3)cc2)csc1=Nc1ccc(Cl)c(Cl)c1 ?
JMJD2A Tudor: 50µM*; HP1b chromo inh: inconclusive; G9a block: inconclusive; BAZ2B inh: -29%

How did C[N+]1(CCCCCCC(=O)/C=N/O)CCCCCC1 do in these assays?
JMJD2A Tudor: -6%; Six1-Eya2 inh: 4; HP1b chromo inh: 22%; G9a block: 14µM*; CtBP-E1A blk: 2; BAZ2B inh: -28%

How did Cc1cccc(OCC(=O)Nc2ccc3c(c2)nc(CN2CCCCC2)n3C)c1 do in these assays?
JMJD2A Tudor: 89µM*!; Six1-Eya2 inh: -3; HP1b chromo inh: 31%; G9a block: 32µM*; CtBP-E1A blk: -25; BAZ2B inh: inconclusive

Results for COc1cc(/C=C2\SC(=S)N(N3CCOCC3)C2=O)ccc1O ?
JMJD2A Tudor: -20%; Six1-Eya2 inh: -2; HP1b chromo inh: 136%; G9a block: 20%[59 µM]; CtBP-E1A blk: -12; BAZ2B inh: -4%

What do the screens show for `CC(OC(=O)CN1C(=O)c2ccccc2C1=O)C(=O)NC1CCCCC1` (centres undefined)?
JMJD2A Tudor: -1%; Six1-Eya2 inh: 0; HP1b chromo inh: 47%; G9a block: 29%; CtBP-E1A blk: -3; BAZ2B inh: -17%

Results for OC(CC#CCN1CCCC1)(c1ccccc1)c1ccccc1 ?
JMJD2A Tudor: -30%; Six1-Eya2 inh: 5; HP1b chromo inh: 26%; G9a block: 28µM*; CtBP-E1A blk: 0; BAZ2B inh: -24%

How did O=C(CCCN1C(=O)/C(=C/c2ccccc2)SC1=S)Nc1ccc(C(=O)O)c(O)c1 do in these assays?
JMJD2A Tudor: inconclusive; Six1-Eya2 inh: -11; HP1b chromo inh: -12%[57 µM]; G9a block: inconclusive; CtBP-E1A blk: -17; BAZ2B inh: inconclusive
